The campaign covered roughly 340,000 compounds. About 3,300 (0.97%) were called active. Another 9% or so got no clear call; they are omitted. Calls come from the whole dose curve; as a rule, active = well fitted inhibition curve with a large enough effect; inconclusive = small, poorly fitted or top-dose-only effect, or effect the other way; inactive = flat fitted curve, though single readings scatter. This is one part of the list.
Test: qHTS Assay for Modulators of miRNAs and/or Inhibitors of miR-21; note: nearly all actives have a fitted effect of over 55% in size
Conditions: HeLa miR-21-FLuc reporter, luciferase luminescence, 48 h; actives lower the signal
How it was run: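 HeLa cells endogenously expressing miR-21, stably carrying CMV-driven firefly luciferase with a downstream miR-21 binding site, 2000 cells/well. Titrations up to approximately 40 uM, 48 hours; luciferase luminescence read.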
Potency is the fitted concentration of half-maximal effect.

Potency, active:
Cc1ccc(-n2c(C)c(C)c3c(NCCCO)ncnc32)cc1 7.36 µM, C=CCOc1ccc2c(OC)c3ccoc3nc2c1OC 13.1 µM, CC(=O)Nc1ccccc1C(=O)C(=O)Nc1ccc(C)c(F)c1 2.33 µM, COc1ccc(OCc2cc(C(=O)N3CCCC(OC)C3)no2)c2ccccc12 (configuration not stated) 16.5 µM, Nc1nc2sc3c(c2c(=O)s1)CCCC3 16.5 µM, COc1ccc(C(=O)N/N=C(/C)c2ccc(N3CCCCC3)cc2)cc1 8.26 µM, COc1ccc(NC(=O)c2ccc(Br)o2)cc1 4.14 µM, O=C(OCc1ccccn1)c1ccc(COc2ccc3ccccc3c2)o1 6.56 µM, N#C/C(=C\c1cccs1)C(=O)Nc1nccs1 7.36 µM, Fc1cccc(Cl)c1CSc1nnc(-c2ccncc2)o1 14.7 µM, COc1ccccc1C(=O)OCc1cc(=O)n2nc(C3CC3)sc2n1 13.1 µM, Cc1c(C(N)=O)sc2nc(-c3ccccc3)cn12 11.7 µM, NC(=O)c1ccccc1N/C=C/C(=O)c1cccs1 0.521 µM, CN1CCN(c2ccc(NC(=O)c3sc4ccccc4c3Cl)cc2)CC1 1.17 µM, N/C(=N\OC(=O)COc1ccc(Br)cc1Cl)c1ccccn1 0.117 µM, COc1cc(OC)cc(C(=O)O/N=C(\N)c2ccccn2)c1 1.65 µM, Cc1ccc(-c2cc(=O)c3cc(Cl)ccc3[nH]2)cc1 0.369 µM, CCOC(=O)Nc1sc2c(c1C#N)CCC(C)C2 (configuration not stated) 5.21 µM, O=C1/C(=C\c2cccs2)Sc2ccc3ccccc3c21 0.521 µM, CN(CCC#N)C(=O)c1cc2c(s1)-c1ccccc1SC2 4.14 µM, O=C(N=C1c2ccccc2CN1c1cccc(Cl)c1)c1cccnc1 4.65 µM, CCCNC(=O)c1cc(-c2ccc(OC)cc2)on1 0.927 µM, CCCNC(=O)/C=C/c1ccc(C(C)C)cc1 16.5 µM, CC(=O)c1sc(-c2ccc(F)cc2F)nc1C 14.7 µM, COc1ccc2cc3cc(C(=O)N4CCCC(C)C4)oc3nc2c1 (configuration not stated) 1.04 µM, Nc1ccc(-c2nnc(-c3ccc(N)cc3)o2)cc1 3.29 µM, O=C(Nc1ccc(NC(=O)c2cccs2)cc1)c1ccco1 8.26 µM, N/C(=N\OC(=O)COc1ccccc1)c1ccccn1 5.21 µM, COc1ccccc1NC(=O)C/C(C)=N/NC(=O)c1ccccn1 1.85 µM, O=C(Nc1ccc(-c2nc3ccccc3s2)c(OC(=O)c2ccccc2)c1)c1ccccc1 0.329 µM, Cc1ccc(O)c(NC(=S)NC(=O)CC(C)C)c1 5.85 µM, Clc1ccc(-n2ncc3c(NCc4ccccn4)ncnc32)cc1 5.85 µM, N/C(=N\OC(=O)C12CC3CC(CC(C3)C1)C2)c1ccccn1 5.21 µM, COc1cc(SC)ccc1C(=O)Nc1ncc(Cl)cc1Cl 1.85 µM, COCCN(CCOC)S(=O)(=O)c1ccc(C(=O)Nc2sc3c(c2C(N)=O)CCCCC3)cc1 5.21 µM, Cc1cc(-c2ccccc2)nc(-c2ccccc2)c1C 7.36 µM, Clc1ccccc1/C=C/c1nc(-c2cccnc2)no1 0.656 µM, COc1cc(/C=C2\Oc3cc(O)ccc3C2=O)ccc1O 5.21 µM, COc1ccc(C2=NN(S(C)(=O)=O)C(c3cccs3)C2)cc1OC (configuration not stated) 7.36 µM, COc1ccc(NC(=O)n2ncc3c(C)cccc32)cc1OC 7.36 µM, N#Cc1c(-n2ncnc2-c2ccc(F)cc2)sc2c1CCCCC2 3.69 µM, O=[N+]([O-])c1ncccc1OCc1ccc(Cl)c(Cl)c1 7.36 µM, Cc1ccc(NC(=O)c2ccc(OC(=O)COc3ccc(Cl)cc3C)cc2)cc1 1.47 µM, O=C(NC1CCCC1)c1cc(-c2ccc(Cl)cc2Cl)on1 5.21 µM, COC(=O)Nc1ccc2c(c1)ncn2C1CCCCC1 18.5 µM, CC1CCN(c2nc3ccc(C(=O)NCCCN4CCCCC4C)cc3s2)CC1 (configuration not stated) 0.0656 µM, CCc1c(C)c2ccc(O)c(CN3CCN(c4ccccc4)CC3)c2oc1=O 6.56 µM, Cc1ccc(C2=NNC3(CCOC(C)(C)C3)S2)cc1 (configuration not stated) 3.69 µM, CCOC(=O)c1c(N)sc(C(=O)OCCOC)c1C 18.5 µM, COc1ccc(OCCn2c(=O)sc3ccccc32)cc1 14.7 µM, COc1ccc(-c2nc3c(Br)c(N)c(Br)cc3o2)cc1 2.07 µM, CCOC(=O)c1sc2nc3c(cc2c1N)COC(C(C)C)C3 (configuration not stated) 0.0414 µM, COc1ccc(NC(=O)c2cc(C(C)C)on2)c(OC)c1 3.69 µM, COc1ccc(-n2ncc3c(NCCCn4ccnc4)ncnc32)cc1 10.4 µM, Cc1ccc(CNC(=O)c2ccc(NC(=O)c3nsc4ccccc34)cc2)cc1 1.65 µM, COc1cc(C2NC(=O)c3c(sc4c3CCN(C)C4)N2)ccc1OC(=O)c1ccccc1 (configuration not stated) 13.1 µM, CCN(CC)c1nc(C)nc2c1cnn2CCc1ccccc1 5.85 µM, COc1cccc(N2CCN(C(=O)c3ccc4nc(N5CCC(C)CC5)sc4c3)CC2)c1 1.47 µM, CC(=O)Nc1ccc2nc(-c3cccs3)[nH]c2c1 9.27 µM, Cc1ccc2nc3c(cc(S(=O)(=O)c4ccccc4)c(=N)n3Cc3ccco3)c(=O)n2c1 5.85 µM, O=C(O)c1ccc(N/N=C/c2cccc3cccnc23)cc1 0.369 µM, Cc1ccc(OC(=O)c2cccc(S(=O)(=O)N3CCCC3)c2)c(-n2nc3ccccc3n2)c1 2.61 µM, Cc1ccc(CNc2ccc3c(c2)ncn3C)cc1 3.29 µM, O=C(Nc1cc2c(cc1C(=O)O)OCCCO2)c1ccc(C(F)(F)F)cc1 7.36 µM, O=[N+]([O-])c1ccccc1N/N=C1\CC2CC=CC12 (configuration not stated) 16.5 µM, Cc1cc(N)ccc1N=Nc1c(C)n(C)n(-c2ccccc2)c1=O 14.7 µM, Cc1cccc(N(CC(=O)Nc2ccc(-c3nc4ccc(C)cc4s3)cc2)S(C)(=O)=O)c1 4.14 µM
